The full list was thinned out, with hits kept by preference.
Tgondii IFNg: T. gondii growth inhibition under IFN-gamma | Toxoplasma gondii growth in IFN-gamma-treated host cells; active compounds read low | activity change, negative = inhibition, % (concentration not given with the values) | 69,000 compounds, 3.8% hits; in the data active = activity change below about -70%, passing the limit was not always enough;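 note: host cells are HeLa cells infected with Toxoplasma gondii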
Large screens that a line does not name were inactive.

CCC(c1ccc(F)cc1)n1cc(C(=O)Nc2nc(-c3ccccn3)cs2)nn1 (centres undefined)	Tgondii IFNg -96.5
Cc1oc(-c2ccc(NC(=O)COc3ccccc3)cc2)nc1Cn1cccn1	none
CC(C)N(C)Cc1cc(=O)n2c(n1)CN(C(=O)c1ccc[nH]1)CCC2	none
COc1ccc(CCC(=O)N2CCC3(CC2)Nc2cc(OC)ccc2-n2cccc23)cc1	Tgondii IFNg -82.0
O=C(NCc1cccnc1)c1c(O)c2ccccc2n(-c2ccccc2)c1=O	none
Cc1ccc(C2c3[nH]c4ccccc4c3CCN2C(=O)c2ccnn2C)cc1 (centres undefined)	none
Fc1ccc(CN(Cc2ccncc2)Cc2cccc3c2OCO3)cc1	Tgondii IFNg -82
COc1c(C)cnc(CN(C)C(=O)c2cn[nH]n2)c1C	none
CNC(=O)c1cc(C2CCC(CNC(=O)CCn3nc(C)nc3C)CC2)nc2ccccc12 (centres undefined)	none
Cc1oc(-c2ccccc2)nc1Cn1nnc(-c2nc(-c3ccc(OC(F)(F)F)cc3)no2)c1C	none
Clc1nnc(N2CCCCC2)c2ccccc12	Tgondii IFNg -88
Cc1ccc(Cl)cc1N(CC(=O)NCCCn1ccnc1)S(C)(=O)=O	none
Cc1nc(-c2ccc(F)cc2)sc1-c1ccc(SCc2ccccc2)nn1	none
COc1ccc(-c2nn(CCC#N)c(=O)[nH]2)cc1	none
Cc1cc2oc(=O)cc(C)c2cc1NC(=O)c1cnc(CN2CCCC2)s1	none
Cn1cnc2c(NCc3ccccc3)nc(C3CCN(S(C)(=O)=O)CC3)cc21	none
C=C1C2(C(=O)N3CCC(c4cccc(OC)c4OC)C3)CCC(C2)C1(C)C (centres undefined)	none
CCOC(=O)c1[nH]ncc1CN1CCCn2cncc2C1	none
Cn1cc(-c2ccncc2)c(-c2ccc(CNC(=O)COCC3CCCCO3)cc2)n1 (centres undefined)	Tgondii IFNg -92
CCN(Cc1nccn1C)C(=O)c1ccc(-c2cccc3ncccc23)nc1	none
COc1cccc(NC(=O)Nc2ccc3c(c2)C(=O)N(C)C[C@@H](OC)[C@@H](C)CN[C@H](C)CO3)c1	none
Cn1cc(-c2ccc3ccc(-n4ccc(C(=O)Nc5cccc(F)c5)n4)n3c2)cn1	none
C=CCNC(=O)c1ccc(-c2ccc(F)c(CO)c2)o1	none
O=C(CN1C(=O)CCc2cc(S(=O)(=O)N3CCCC3)ccc21)Nc1ccc(Cl)cc1	none
COc1ccc(C(=O)N2CCc3c([nH]c4ccccc34)C2c2ccc(C)cc2)cc1 (centres undefined)	none
CCN1CCC2(CN(CC(C)C)CC23CCN(C(=O)c2cc(C)oc2C)CC3)C1=O (centres undefined)	none
O=c1cc2nn[nH]n2nc1-c1ccccc1	none
Cc1ccc(NC(=O)N2CCC(c3nc(C(=O)N4CCCC4)c(C)o3)CC2)c(Cl)c1	none
COCCCNC(=O)C1(C)CCC(=O)N1CCc1c[nH]c2ccccc12 (centres undefined)	none
COc1ccc(NC(=O)c2c(O)c3ccccc3[nH]c2=O)cc1	none
FC(F)(F)Oc1ccc(Nc2n[nH]c(=S)s2)cc1	Tgondii IFNg -92
O=C(Nc1cccc(F)c1)c1c(O)c2cccnc2n(-c2ccccc2)c1=O	none
Cc1cccc(Nc2cncc(C3CCCN(C(=O)c4cccnc4)C3)n2)n1 (centres undefined)	none
Clc1ccc(-c2nccn2CCC2CCCCO2)cc1 (centres undefined)	none
Cc1nnsc1-c1noc(CS(=O)(=O)c2ccc(Cl)cc2)n1	none
Cc1nc2ccc(C(=O)Nc3cnn(CC(=O)NCCc4ccccc4F)c3)cc2[nH]1	none
Cn1cnc(S(=O)(=O)N2CCCC(N)CC2)c1 (centres undefined)	none
CCOC(=O)Cc1csc(NC(=O)Cn2nnc3ccccc3c2=O)n1	none
CCOc1ccccc1-c1nc(Cn2nnc(C(=O)Nc3cccc(Cl)c3)c2C)c(C)o1	none
CCC(C)Nc1ncnc2cc(OC)c(OC)cc12 (centres undefined)	none
CCCCC/C=C\C=C\CCCCCCCCC(=O)O	none
Cc1cc(C)n(Cc2nc(-c3ccc(NC(=O)c4cc(F)ccc4F)cc3)oc2C)n1	Tgondii IFNg -81
CO[C@H]1CN(C)C(=O)c2cc(NC(=O)c3cnccn3)ccc2OC[C@@H](C)NC[C@@H]1C	none
CCc1ccc(NS(=O)(=O)c2cc3c4c(c2)CCN4C(=O)CC3)cc1	none
Cn1cnc2cc(C(=O)Nc3ccc4c(c3)nc(C(F)(F)F)n4C)ccc21	none
CCOCc1nnn2c1CN(C1CCOCC1)CCC2	none
NCCC(=O)N1c2ccccc2Sc2ccccc21	none
COCCN1C(=O)CCc2cc(NS(=O)(=O)c3ccc(CC(C)C)cc3)ccc21	Tgondii IFNg -78.8
CN1C[C@H]2C3(CCN(CC4CCOCC4)CC3)CC[C@]2(C(=O)N(C)C)C1	none
Cc1ccc(-c2nc(C)c(CCNC(=O)C(=O)Nc3ccc4c(c3)OCO4)s2)cc1	none
COc1nccnc1-c1ccc2c(c1)OCO2	none
CC(C)n1c2ccccc2c2c1cc(C(=O)NCCC#N)n2-c1ncccn1	none
O=C(CN1C(=O)CCc2cc(S(=O)(=O)N3CCCC3)ccc21)Nc1cccc(Br)c1	Tgondii IFNg -108.3
COc1ccccc1NC(=O)Nc1ccc(-c2nc(-c3ccc(C)cc3C)co2)cc1	none
COc1cccc(C(=O)NCCc2csc(-c3ccccc3)n2)c1	none
